Screening data deposited in PubChem by several laboratories.
Calb biofilm kill: clotrimazole potentiators killing Candida biofilms, primary screen, with clotrimazole, Alamar Blue. C. albicans biofilm + clotrimazole. 0.14% of 85,000 active. inhibition, % at 6 µM;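 active = inhibition above 20%; inactive = inhibition below 20%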;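 also: preformed 24 hr biofilms exposed to compound for 48 hr; 0% = biofilm without compound and 100% = blank killed by clotrimazole plus chlorhexidine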
Smad3 inh: Smad3/FoxH1 peptide binding inhibitors, primary screen, biochemical, TR-FRET; Mothers against decapentaplegic homolog 3 (Homo sapiens), P84022; TR-FRET Smad3/Dy647-FoxH1 peptide binding, europium anti-His; inhibition, % at 25 µM; 0.29% of 88,000 active; AID 630, 2007;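 active = compounds that reduce the energy-transfer binding signal between the protein and its labelled peptide by more than half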;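 also: 0% = Smad3 plus labelled peptide maximal FRET and 100% = peptide-only background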
Target sequence (P84022 whole entry, looked up): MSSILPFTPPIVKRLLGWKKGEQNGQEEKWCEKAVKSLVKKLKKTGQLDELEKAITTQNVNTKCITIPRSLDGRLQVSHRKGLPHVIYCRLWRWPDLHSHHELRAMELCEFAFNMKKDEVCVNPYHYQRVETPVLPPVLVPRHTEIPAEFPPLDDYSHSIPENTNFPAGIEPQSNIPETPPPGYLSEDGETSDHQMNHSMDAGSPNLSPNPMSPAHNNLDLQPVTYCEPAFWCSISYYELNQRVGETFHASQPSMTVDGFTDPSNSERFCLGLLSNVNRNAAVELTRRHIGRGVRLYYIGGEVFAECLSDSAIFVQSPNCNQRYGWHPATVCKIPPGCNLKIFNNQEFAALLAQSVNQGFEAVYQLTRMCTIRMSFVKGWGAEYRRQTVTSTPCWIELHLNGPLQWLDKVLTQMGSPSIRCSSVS
ERa coact inh: ERα–SRC-1 coactivator interaction inhibitors, primary screen, biochemical, TR-FRET, ERα LBD, estradiol-bound | 1.7% of 86,000 active | inhibition, % at 25.6 µM | Estrogen receptor (Homo sapiens), P03372 | TR-FRET ER-alpha LBD / SRC-1 peptide; in the data active = inhibition above about 50%;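 also: 0% = receptor plus peptide control and 100% = peptide only without receptor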
HePTP inhibitor: inhibitors of human HePTP phosphatase, primary screen, biochemical, absorbance, leukemia target; recombinant HePTP phosphatase activity, OD absorbance; inhibition, % at 20 µM; 0.64% of 110,000 active; AID 521, 2006; in the data active = inhibition above about 50%;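 also: plate controls were vehicle for no effect and reference inhibitor for full effect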
ERa coact pot: enhancers of ERα–SRC-1 coactivator binding, primary screen, biochemical, TR-FRET, ERα LBD, low estradiol. 1.3% of 86,000 active. TR-FRET ERalpha-LBD/SRC-Cy5 coactivator binding, 2 h; 100 = basal binding, no effect. coactivator binding (% of control), % at 25.6 µM. AID 639, 2007; in the data active = activity above about 200%;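 also: binding measured in presence of low estradiol as agonist stimulus; 0% = peptide alone without receptor and 100% = receptor with peptide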
ERb coact inh: inhibitors of ERβ-SRC1 coactivator interaction, primary screen, biochemical, TR-FRET, ERβ LBD, SRC-1 peptide; TR-FRET ER-beta LBD / SRC1-Cy5 peptide binding; receptor agonist-loaded with 1 µM estradiol; inhibition, % at 25.6 µM; 1.3% of 86,000 active; AID 633, 2007;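 active = compounds whose percent inhibition of the receptor-coactivator binding signal exceeds about 50% in the single-dose screen, limit read from the data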;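 also: 0% = receptor plus peptide wells without compound and 100% = peptide-only wells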
Starred values were filed as active, the others as inactive; . = not tested or not shown; [ ] = dose if it differs, or a comment. Hits are enriched below; roughly 2.9% of the tested compounds scored in any of these assays.

SMILES | Calb biofilm kill | Smad3 inh | ERa coact inh | HePTP inhibitor | ERa coact pot | ERb coact inh
COc1cccc(-n2nnc3c(=O)n(Cc4ccc(F)cc4)cnc32)c1 | 3 | -10 | -2 | -6 | 109 | -2
c1cc(-c2nc3cc(Cc4ccc5oc(-c6ccncc6)nc5c4)ccc3o2)ccn1 | 3 | 7 | 9 | 4 | 221*[fluorescence artefact?] | 22
NC(=O)c1cccc(N=Cc2c[nH]c3ccccc23)c1 | . | . | . | -14 | . | .
Cc1cc(C(=O)OCC(=O)c2ccc(Br)s2)c(C)o1 | 6 | 3 | 14 | 5 | 95 | 10
CC(C)C(=O)Nc1ccc(C(=O)NC2CCSC2=O)cc1 (stereo not drawn) | 6 | 3 | 15 | 0 | 204* | 8
O=C(Nc1nc(-c2cccs2)cs1)c1ccc(S(=O)(=O)N2CCCCC2)cc1 | 13 | -7 | -2 | 6 | 235* | -4
Cc1ccc(NC(=O)Cc2nnc(SCC(=O)c3ccc(Br)cc3)n2C)cc1 | 6 | 24 | 4 | . | 201*[fluorescence artefact?] | 19
O=C1c2cc(S(=O)(=O)NCCCO)ccc2-c2ccc(S(=O)(=O)NCCCO)cc21 | 0 | 2 | 7 | 0 | 77 | 0
Clc1ccccc1-c1nc(-c2cccnc2)no1 | 7 | -6 | -5 | 5 | 98 | -8
CC(=O)NS(=O)(=O)c1ccc(NC(=O)c2ccc([N+](=O)[O-])cc2[N+](=O)[O-])cc1 | . | . | . | 70* | . | .
N#Cc1cc2ccccc2nc1SCc1cccnc1 | 8 | 4 | -3 | 13 | 306*[fluorescence artefact?] | -3
CC(=O)Nc1ccc2[nH]c3ccccc3c2c1 | 7 | 5 | -4 | 2 | 124 | -3
COc1ccc(C(=O)Nc2nnc(-c3ccco3)s2)cc1 | -1 | -4 | 4 | 7 | 463*[fluorescence artefact?] | 30
Cc1ccc(OCc2nn3c(-c4ccco4)nnc3s2)cc1 | 1 | 2 | 7 | -6 | 120 | 6
CNc1ccc(Br)cc(C(=O)/C=C/c2cccc(OC)c2OC)c1=O | 6 | 11 | 42 | . | 73 | 55*[fluorescence artefact?]
CN(C)CCCNCCCCNC(=O)/C=N/O | -1 | -4 | -16 | 8 | 101 | 0
CC(C)(C)NC(=O)/C=N/O | 5 | -7 | 3 | 7 | 102 | 99*[fluorescence artefact?]
COc1ccc(C2C=C(c3ccc(Cl)cc3)Nc3nc(NC(C)=O)nn32)cc1 (stereo not drawn) | 1 | 4 | 70* | 8 | 172 | 22
O=C(O)/C=C(/CC(=O)O)C(=O)O | . | 14 | . | . | . | .
CN(C1CCCCC1)S(=O)(=O)c1ccc(C(=O)O)cc1 | 25* | -10 | 6 | 4 | 101 | 8
c1ccc(Cn2nnnc2CN2CCN(Cc3ccc4c(c3)OCO4)CC2)cc1 | 8 | 8 | 6 | 8 | 209* | 0
COC(=O)C1=C(C)N=c2s/c(=C\c3c(F)cccc3Cl)c(=O)n2C1c1ccccc1 (stereo not drawn) | . | . | . | 7 | . | .
COCCCNC(=O)c1cccc([N+](=O)[O-])c1C | . | . | . | -1 | . | .
COc1ccc(C2=C/C(=C\c3ccccc3[N+](=O)[O-])C(=O)O2)cc1 | . | . | . | 23 | . | .
COc1ccc(C(=O)NCCCn2ccnc2)cc1 | -2 | -4 | 4 | 0 | 122 | -3
O=C(O)C1C(C(=O)Nc2ccc(Br)cc2)C2C=CC1C21CC1 (stereo not drawn) | . | . | . | 1 | . | .
O=C(O)CCCC(=O)N1CCN(c2cccc(Cl)c2)CC1 | 5 | 22 | -10 | 3 | 331*[fluorescence artefact?] | -1
CCCn1c(NCc2ccco2)nc2c1c(=O)n(C)c(=O)n2C | 8 | 7 | 64*[fluorescence artefact?] | . | 96 | 53*[fluorescence artefact?]
Cn1c(Cn2c(=O)sc3ccccc32)nnc1SCC(=O)Nc1ccc(Cl)cc1 | 2 | 3 | -4 | 10 | 231*[fluorescence artefact?] | -5
CCCCCOc1ccccc1C(=O)NCC(=O)O | 7 | -6 | -3 | 4 | 119 | 79*[fluorescence artefact?]
